# From PubChem BioAssay AID1875 (Broad Institute, 2009)
# The campaign covered roughly 300,000 compounds. About 65 (0.02%) were called active. The sample holds actives, similar compounds and a random draw of the others, so the mix is not that of the screen. Unmarked numbers belong to inactive results.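 The calls were made as follows: active = lowest replicate activity score at least 50, where 100 means six control SD above control mean; inconclusive = lowest score under 50 but half or more replicates reach 50; inactive = the rest.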
# Assay: polyadenylation inhibitors in yeast reporter cells, primary screen, luminescence, S. cerevisiae (AID 1875);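 also: yeast exposed to compound for 9 h at 30 °C; higher score means more reporter readthrough which indicates perturbed polyadenylation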
# Conditions: S. cerevisiae SKY197-pL101 polyadenylation reporter, beta-gal luminescence; at 12 µM; hits give high values; efflux-impaired pdr1/pdr3 knockout yeast; score 100 = 6 SD above DMSO
row,Structure (SMILES),activity score
1,Cn1ncc(N2CCN(S(=O)(=O)c3ccc(Br)cc3)CC2)c(Cl)c1=O,13.7%
2,COCc1[nH][nH]c(=O)c1C=Nc1ccc(F)cc1F,-2.51%
3,CC1CN(C(=O)COC(=O)c2cccc(NS(=O)(=O)c3ccccc3)c2)CC(C)O1 (configuration not stated),2%
4,Cc1ccc(NC(=O)c2sc3nc(N)c(C#N)cc3c2N)cc1,55.3% (active)
5,S=c1[nH]cc(-c2ccc(Cl)cc2)n1-c1ccccc1,-13.1%
6,O=C(NCc1ccco1)c1ccc(NS(=O)(=O)c2cccc([N+](=O)[O-])c2)cc1,-6.5%
7,O=C(c1ccncc1)N1CCN(S(=O)(=O)c2cc(C(F)(F)F)cc(C(F)(F)F)c2)CC1,9.96%
8,CC(=O)Nc1cccc(OCC(=O)/C=C2\N(C)c3ccccc3C2(C)C)c1,-11.1%
9,Cc1ccc(C(=O)NC2CCCC(C)C2C)cc1S(=O)(=O)N1CCCCC1 (configuration not stated),0.169%
10,Brc1ccccc1/C=N/Nc1nc2ccccc2o1,-16.6%
11,CN(Cc1nc(-c2cnccn2)no1)Cc1n[nH]c2c1CCCCC2,-15.8%
12,Cc1ccc(NS(=O)(=O)c2ccc(C(C)(C)C)cc2)cn1,-9.91%
13,COc1cc(NC(=O)c2ccc(CNc3c(N4CCCC4)c(=O)c3=O)cc2)cc(OC)c1OC,19.5%
14,COc1ccc(/C=C2\SC(=S)N(CCC(=O)Nc3ccccn3)C2=O)cc1OC,14.3%
15,CC(/C=C/C1(O)C(C)CC(=O)CC1(C)C)OC1OC(CO)C(O)C(O)C1O (configuration not stated),14.6%
16,O=C1OCC2=C1C(c1ccccc1)CC(=O)N2c1cccc(F)c1 (configuration not stated),19.6%
17,COc1ccc(C(CNC(=O)c2ccc(S(=O)(=O)Nc3ccccc3F)cc2)N(C)C)cc1 (configuration not stated),4.77%
18,COc1ccc(-c2nn(-c3ccccc3)cc2CN2CCCO2)c(F)c1,0.939%
19,COC(=O)C(=Nc1ccccc1)/C(C(=O)C(=O)N(C)c1ccccc1)=C(\O)c1ccc(Cl)cc1,3.12%
20,CC(=O)NC(Cc1ccc(F)c(F)c1)C(=O)NC1CCN(c2nnnn2-c2ccccc2)CC1 (configuration not stated),-5.96%
21,COc1cccc(NC(=O)Cn2c3ccc(F)cc3c3nc4n(c(=O)c32)CCS4)c1,-13.2%
22,CC(C)C1Nc2c(C(=O)O)cccc2C(Nc2ccccc2C(=O)O)C1(C)C (configuration not stated),12.3%

row,Structure (SMILES),activity score
1,CN1CCN(C(=O)C(=O)c2cn(CC(=O)N3CCCC3)c3ccccc23)CC1,17%
2,COCCCNC(NC(=O)c1ccc(C)cc1)C(Cl)(Cl)Cl (configuration not stated),8.69%
3,CC(=O)N1CCN(c2ccc(NCc3ccc(C(C)C)cc3)cc2)CC1,11.3%
4,CCn1c(Cc2ccc(OC)cc2)nnc1SCC(=O)Nc1ccc(N2CCOCC2)cc1,-14.5%
5,Cc1c(Br)cc(C(=O)N2CCCCCC2)c(C)c1C,-12.8%
6,Cc1ccccc1CN1C[C@@H]2C[C@@H](c3cn(C)nc3-c3ccccc3)N3CCC[C@@]23C1=O,-0.645%
7,COc1cccc2cc(C(C)N(CCCN3CCOCC3)C(=O)Nc3ccc(Cl)cc3)oc12 (configuration not stated),-8.58%
8,Nc1c(C(=O)c2cccs2)sc2nsc(SCCN3CCCCC3)c12,-10.6%
9,COC(=O)c1ccccc1NC(=O)CN(Cc1ccc(Cl)cc1)S(C)(=O)=O,-7.02%
10,Cc1[nH]n(C(N)=S)c(=O)c1N=Nc1ccc(Cl)cc1Cl,-14.2%
11,Cc1cc(C)nc(NS(=O)(=O)c2ccc(N/C=C\C(=O)c3cccs3)cc2)n1,-11%
12,CCCCn1c(N)c(N(CCOC)C(=O)CSCC(=O)Nc2cccc(C)c2)c(=O)[nH]c1=O,10.8%
13,O=C1c2ccccc2C(=O)N1Cc1cc(-c2ccccc2Cl)no1,16.1%
14,CC(=O)c1ccc(S(=O)(=O)N2CCN(c3nc4c(C)c(C)ccc4cc3C#N)CC2)cc1,13.6%
15,CC(=O)Nc1ccc(NC(=O)[C@@H](NC(=O)c2cccc(C)c2)C(C)C)cc1,-9.42%
16,CC(C)Cc1nn2c(=O)cc(O)nc2s1,4.85%
17,COC(=O)c1ccccc1NC(=O)C1CCN(C(=O)N2CCOc3ccccc32)CC1,8.38%
18,Cc1ccc(OCC(=O)NCCCNC(=O)c2cccnc2)cc1C,0.135%
19,COc1cc(C(=O)NCCOC(=O)c2cccc(N(C)C)c2)cc(OC)c1OC,1.84%
20,CCn1cc(CN2CCC(C(=O)Nc3cccc(-c4cccc(Cl)c4)c3)CC2)c(C)n1,3.2%
21,CCOC(=O)CNC(=O)CSc1ccc2nnc(-c3cccnc3)n2n1,7.59%
22,CCc1ccc2nc3sc(C(=O)Nc4nnc(CC)s4)c(N)c3cc2c1,34.8%

row,Structure (SMILES),activity score
1,COc1ccccc1OCC(=O)Nc1ccccc1C(=O)NC1CC1,-4.06%
2,CCc1ccc(-c2nn(-c3ccccc3)cc2CSC(=N)N)cc1,0.301%
3,Cc1c(Nc2nc3ccccc3nc2NS(=O)(=O)c2cccs2)c(=O)n(-c2ccccc2)n1C,-9.51%
4,CCOc1ccccc1OCCCNCc1ccccc1,14.2%
5,CC1C(=O)NC(=O)C1c1ccccc1 (configuration not stated),-10.6%
6,COc1ccccc1N1CCN(C(=O)c2cc(=O)c3cc(C)cc(C)c3o2)CC1,-11.1%
7,COc1cc(NC(=O)c2cncc(-c3ccc(C#N)cc3)c2)cc(C(=O)Nc2cccc(C(F)(F)F)c2)c1,-7.7%
8,N/C(=N\S(=O)(=O)c1cc(C(F)(F)F)cc(C(F)(F)F)c1)c1cccs1,23.1%
9,O=C(CCc1nnc(Cc2ccc3c(c2)OCO3)o1)NCCc1ccccc1Cl,6.46%
10,Cn1nccc1/C=N\NC(=O)c1ccc(Cl)cc1,7.4%
11,CCCCn1c(N)c(N(CCOC)C(=O)c2oc3ccc(OC)cc3c2C)c(=O)[nH]c1=O,-1.46%
12,Cc1ccc(C)c(N2CCN(C(=O)CCCCCn3c(=S)[nH]c4ccc(N5CCOCC5)cc4c3=O)CC2)c1,13.3%
13,CC(C)=CC(=O)Nc1nnc(-c2ccc(F)cc2)s1,24%
14,CCc1noc(C)c1C(=O)Oc1ccc(N(C)S(=O)(=O)c2ccc(C)c(C)c2)cc1,0.103%
15,Cc1c(NS(=O)(=O)c2ccc(NC3CCCC3)c([N+](=O)[O-])c2)c(=O)n(-c2ccccc2)n1C,0.246%
16,O=C1CSc2ccc(S(=O)(=O)NCc3ccccc3)cc2N1,3.02%
17,CCCOc1ccc(-c2c(C(=O)N/N=C/c3ccco3)nnn2-c2nonc2N)cc1,-8.58%
18,Cc1ccc(Cl)cc1N1CCN(C(=O)c2cccc3c(=O)c(C)c(-c4ccccc4)oc23)CC1,5.32%
19,O=C(O)CCCn1cc(NC(=O)COc2cccc(Cl)c2)cn1,-6.55%
20,CCn1c(CC(=O)Nc2ccccc2C)nnc1SCC(=O)NC1=NCCS1,-11.9%
21,COc1ccc(NC(=O)c2cccc(Cl)c2)c[n+]1[O-],10.9%
22,CN(CCO)c1ccc(/C=N/Nc2nncc3ccccc23)cc1,-9.02%

row,Structure (SMILES),activity score
1,Cc1ccc2nsnc2c1S(=O)(=O)N1CCCC1C(=O)O (configuration not stated),12.1%
2,CN(C(=O)C1CCN(c2ncnc3c2nc2n3CCCCC2)CC1)C1CCCCC1,5.63%
3,O=C1C2C3C=CC(C3)C2C(=O)N1c1ccc(S(=O)(=O)Nc2nccs2)cc1 (configuration not stated),-1.69%
4,Cc1ccc(CNC(=O)C2CCN(S(=O)(=O)c3ccc4nc5c(c(C(=O)O)c4c3)CC(C)CC5)CC2)cc1 (configuration not stated),-6.73%
5,CCN(CC)CC(=O)Nc1nn(-c2ccccc2)nc1C(N)=O,3.8%
6,COc1ccc(S(=O)(=O)c2c[nH]c(=S)[nH]c2=O)cc1Cl,11.8%
7,CCOc1ccccc1N1C(=O)CC(Sc2nccc(C)n2)C1=O (configuration not stated),13.3%
8,CC(C)COP(=O)(c1ccc(N(C)C)cc1)C(Nc1ccccc1)c1cccnc1 (configuration not stated),9.1%
9,Cc1ccc(NC(=O)CSCC(=O)Nc2sccc2C#N)cc1,11.2%
10,Cc1ccc2nc(SCC(=O)Nc3cccc4ccccc34)nc(=O)n2c1,-16.5%
11,Cc1ccc(-c2cc(C(=O)NCc3cn(C)nc3C)c3cc(Br)ccc3n2)cc1,2.61%
12,Cc1ccc(NC(=O)C(=O)NCC2CCN(C(=O)c3cccc([N+](=O)[O-])c3)CC2)cc1,15.6%
13,Cc1ccc(CNC(=O)Cn2c(=O)c3sccc3n(Cc3cccc([N+](=O)[O-])c3)c2=O)cc1,-7.25%
14,COC(=O)c1ccc(SCc2ccccc2)nc1,5.84%
15,COc1cc(/C=C2/SC(=S)N(Cc3ccccc3)C2=O)cc(OC)c1O,425% (active)
16,CCCC[C@@H]1CN=C(N)N1CCCC,6.9%
17,O=C(NN1C(=O)C2C3C=CC(O3)C2C1=O)c1ccncc1 (configuration not stated),2.42%
18,CC1(C)C(C=C(Cl)Cl)C1C(=O)N(Cc1ccc(Cl)cc1)C1CCS(=O)(=O)C1 (configuration not stated),-12.2%
19,CN(C)Cc1c(O)ccc2c(=O)c(-c3ccccc3Cl)coc12,8.63%
20,COC(=O)Nc1ccc(S(=O)(=O)N(C)CC(F)(F)C(F)F)cc1,3.96%
21,CCC(Cc1ccccc1)NC(=O)C1CCCCC1 (configuration not stated),15.5%
